Laboratory results as given in PubChem BioAssay (NCI).
About 83,000 compounds went through this panel and 20% of them were active in at least one assay; those are over-represented in the sample as a whole.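 The test compound was applied at a single concentration to cells in 96-well plates for 48 hours, and percent growth was recorded.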 Activity calls are given as the source filed them. How the source made its calls: active means growth percent below 10; inactive means the rest.

The molecules below were run on UACC-257 melanoma (assay: NCI-60 one-dose screen, 48 h (100 = growth as untreated, 0 = no growth, -100 = all killed)). Details: 10 µM.

SMILES | growth
Cc1cccc2cc(-c3cc(-c4ccccc4)nc(=S)[nH]3)c(Cl)nc12 | 77.8% (inactive)
Cc1ccc(/C=C(\C#N)n2nnc3c(F)cccc32)cc1 | 38.6% (inactive)
COc1ccc2nc(Cl)c(-c3cc(-c4ccccc4)nc(=S)[nH]3)cc2c1 | 38.2% (inactive)
Cc1ccc(C(=O)Nc2ccc(-n3c(C)nc4c(cnn4-c4ccccc4)c3=O)cc2)cc1 | 42% (inactive)
Cc1ccc(-c2ccc(SCC(=O)Nc3ccc(Cl)c(C(F)(F)F)c3)nn2)cc1 | 57.6% (inactive)
O=C(COc1ccc(NC(=O)Nc2ccc(Cl)cc2)cc1)N=Nc1c(O)[nH]c2ccc([N+](=O)[O-])cc12 | 74.9% (inactive)
Cc1nn(-c2ccccc2)c2ncn(CC(=O)N/N=C/c3c[nH]c4ccccc34)c(=O)c12 | 94.3% (inactive)
S=c1nc(-c2ccccc2)cc(-c2cc3ccccc3nc2Cl)[nH]1 | 81.6% (inactive)
Cc1ccc(C(=O)NCCCNc2nc(Nc3ccc(N4CCN(C)CC4)cc3)nc3ccsc23)cc1 | -17.7% (active)
COc1ccc2nc(Cl)c(-c3cc(-c4ccccc4)nc(N)n3)cc2c1 | 71.6% (inactive)
COc1cc(Cn2c(C(F)(F)F)cc3c(Cl)ncnc32)ccn1 | 30.1% (inactive)
O=C1CCC(N2Cc3c(NCc4ccc(-c5ccccc5)cc4)cccc3C2=O)C(=O)N1 (centres undefined) | 103% (inactive)
O=c1nc(-c2ccccc2)cc(-c2cc3ccccc3nc2Cl)[nH]1 | 91.2% (inactive)
Cc1nc2c(cnn2-c2ccccc2)c(=O)n1-c1ccc(NC(=O)c2ccc(F)cc2)cc1 | 31.8% (inactive)
